Common to all, as to assay: NCI-60 one-dose screen, 48 h (100 = growth as untreated, 0 = no growth, -100 = all killed)
Common to all, as to conditions: 10 µM unless noted

The subject of assay [1] is NCI-H23 lung.
The subject of assay [2] is NCI-H226 lung.
The test system of assay [3] is NCI-H322M lung.
For assay [4], the system named is HOP-62 NSCLC.
In assay [5] the test system is NCI-H460 lung.
In assay [6] the test system is HOP-92 NSCLC.
The test system of assay [7] is NCI-H522 lung.
The test system of assay [8] is A549/ATCC NSCLC.
The subject of assay [9] is 786-0 renal.
For assay [10], the system named is COLO 205 colon.
The test system of assay [11] is DU-145 prostate.
The subject of assay [12] is K-562 leukemia.
The test system of assay [13] is MALME-3M melanoma.
Assay [14] deals with MDA-MB-231 breast.
The test system of assay [15] is RXF 393 renal.
Assay [16] concerns SF-268 CNS.
The test system of assay [17] is SF-295 CNS.
Assay [18] concerns SF-539 CNS.
Assay [19] concerns UACC-257 melanoma.
For assay [20], the system named is M14 melanoma.

This is part of a sample that, as a whole, favours compounds with a hit. Of some 83,000 tested, about 20% had one in any assay.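 48-hour exposure, single concentration, 96-well plates; percent growth endpoint where 0 means no net growth. Active: below 10.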 A number with no mark means an inactive call. Active and inactive are the calls of the source.

Regarding `Nc1nc(=O)n([C@H]2CC=C(CO)O2)cc1F`, the growth in assay [1] is 98.5%; in assay [2], 99.6%; in assay [3], 95.9%; in assay [4], 99.1%; in [5] it was 98.4%; in [6], 101%. Besides, the growth in assay [7] was 80.7%; in [8], 89.7%; in [9] it was 102%; in assay [10], 107%; in [11] it was 107%; in assay [12], 96.5%. Also, the growth in [13] is 97.9%; in assay [14] it was 101%; in [15], 99.3%; in assay [16], 99.3%; in assay [17], 102%; in [18], 107%. For the same compound, the growth was 95.4% in assay [19] and 105% in [20].

Turning to `C=C(CNCCO)[C@@H]1CC[C@]2(CO)CC[C@]3(C)[C@H](CC[C@@H]4[C@@]5(C)CCC(NCCO)C(C)(C)[C@@H]5CC[C@]43C)[C@@H]12` (stereo not given in full), the growth in [1] was 95.5%; in assay [2] it was 96.5%; in assay [3] it was 89.2%; in assay [4], 93.4%; in assay [5], 50.3%; in [6], 65.5%. Moreover, the growth was 66.6% in assay [7]; 61.4% in assay [8]; 67.4% in [9]; 62.5% in [10]; 79.2% in assay [11]; 0.374% (active) in assay [12]. Further, the growth was 61.8% in [13]; 51.4% in assay [14]; 57.4% in assay [15]; 69.1% in [16]; 80.8% in [17]; 70.8% in assay [18]. In addition, the growth in assay [19] was 77.9%; in [20], 14.3%.

Consider `O=C1NCCS(=O)(=O)/C1=C\C=C\c1cccc(C(F)(F)F)c1`, for which the growth in assay [1] is 22.3%; in assay [2], 31.6%; in assay [3], 63.4%; in [4], 35.8%; in assay [5] it was 50.1%; in assay [6] it was 100%. The growth in assay [7] was 16.9%; in [8] it was 39.4%; in assay [9], 20.1%; in [10] it was 25.2%; in assay [11], 29.4%; in assay [12], 17.3%. Also, the growth in assay [13] is 29.9%; in [14], 49.1%; in assay [15], 35.5%; in assay [16], 28.6%; in [17], 82.7%; in assay [18], 10.6%. Further, the growth in [19] was 38.6%; in assay [20] it was 7.1% (active).

On to `COc1cc(C(=O)c2c(-c3ccccc3)oc3ccccc23)cc(OC)c1O`, for which the growth in [1] is 43.2%; in [2], 52.8%; in assay [3], 53.4%; in assay [4] it was 38.2%; in [5], 13.9%; in assay [6], 55.4%. For the same compound, the growth in assay [7] is 40.2%; in [8] it was 47.3%; in assay [9], 35.6%; in assay [10], 123%; in assay [11], 26%; in assay [12], 17.4%. In addition, the growth in assay [13] is 48.5%; in assay [14] it was 59.7%; in assay [15] it was -2.49% (active); in assay [16], 59.9%; in [17] it was 14.3%; in assay [18], 8.35% (active). Also, the growth is 73.2% in assay [19] and 16.6% in assay [20].

Consider `CC(=O)/C(Br)=C/c1ccc(Br)o1`, for which the growth in assay [1] was 68.4%; in assay [2] it was 85.4%; in assay [3] it was 102%; in [4], 137%; in assay [5], 105%; in [6], 33.8%. Moreover, the growth in assay [7] is 55.7%; in [8], 102%; in assay [9] it was 5.9% (active); in [10], 73.8%; in assay [11] it was 68.5%; in assay [12], 4.61% (active). Moreover, the growth in assay [13] was 61.4%; in assay [14], 95.7%; in assay [15], -13.5% (active); in [16], 75%; in assay [17] it was 73.7%; in assay [18], 94%. Moreover, the growth in assay [19] is 102%; in assay [20], 64.9%.

With `O=C(O)/C=C/c1cn(-c2ccccc2)nc1-c1ccc(F)cc1`, the growth in assay [1] was 96.2%; in [2], 95.1%; in [3] it was 87%; in assay [4], 81.7%; in assay [5] it was 101%; in assay [6], 84.3%. The growth is 98.2% in assay [7]; 82.2% in [8]; 96.1% in assay [9]; 104% in assay [10]; 115% in [11]; 100% in assay [12]. Besides, the growth in assay [13] is 105%; in assay [14], 95%; in assay [15], 113%; in assay [16], 83.7%; in [17], 87.7%; in assay [18], 92.6%. The figures for the growth in assay [19] and in [20] were 80.7% and 90%, respectively.

With `Cc1cc2c(C(C)C)c(O)c(O)c(/C=N/O)c2c(O)c1-c1c(C)cc2c(C(C)C)c(O)c(O)c(/C=N/O)c2c1O`, the growth was 27.3% in assay [1]; 33.2% in assay [2]; 35.9% in assay [3]; 11.8% in [4]; 2.59% (active) in assay [5]; 8.85% (active) in assay [6]. In addition, the growth in assay [7] is -25.7% (active); in assay [8] it was 4.66% (active); in assay [9] it was 22.2%; in [10], 2.49% (active); in assay [11] it was -93.8% (active); in assay [12], -9.09% (active). Moreover, the growth is 51% in [13]; 25.5% in assay [14]; -1.98% (active) in [15]; 26.3% in assay [16]; 16.7% in assay [17]; -11.3% (active) in assay [18]. The values for the growth in assay [19] and in [20] were 11.6% and 7.91% (active), respectively.

With `CO[C@H]1CC(c2ccc[nH]2)=N[C@]12O[C@@H](C)C[C@@H]1CCCCCCCc3ccc([nH]3)[C@H]12`, the growth was 28.1% in [1]; 29.3% in assay [2]; 37.8% in assay [3]; 14.8% in assay [4]; 17% in [5]; 10.3% in assay [6]. Further, the growth in [7] was 20.8%; in assay [8], 11.2%; in assay [9], 11.7%; in [10], 7.52% (active); in assay [11], 30.3%; in assay [12], 21.3%. Moreover, the growth was -14.5% (active) in assay [13]; 14.1% in assay [14]; 52.7% in assay [15]; 48.6% in [16]; 17.4% in assay [17]; 20% in assay [18]. For the same compound, the growth in [19] and in [20] was 13.2% each time.

Values taken from PubChem BioAssay (NCI).
